Assay [1] is described as follows: Cell Viability - LYMP2-003 (AID 965).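 Also: cells exposed to compounds for 24 h before reading; nearly all actives have a fitted effect of over 50% in size.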 Also: potency is read from the fitted curve at half-maximal effect. To be noted: LYMP2-003 lymphoblastoid cell viability; series mostly up to 92.2 µM. Put shortly:
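qHTS, human lymphoblastoid line, 2500 cells/well, complete medium. 24 h drug, 37 C. ATP-based luminescent readout; Hill-fit AC50.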

Assay [2] in a line: Cell Viability - LYMP2-011 (AID 969). Also: nearly all actives have a fitted effect of over 60% in size. Also: potency is read from the fitted curve at half-maximal effect. To be noted: LYMP2-011 lymphoblastoid cells viability; series mostly up to 92.2 µM. The method, boiled down:
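2500 cells/well, 5 hr 37 C; compound added, 24 hr 37 C; CellTiter-Glo 30 min RT; luminescence. qHTS concentration-response, Hill-equation AC50. Tetraoctylammonium bromide positive control.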

A short description of assay [3]: Cell Viability - LYMP2-017 (AID 972). Also: nearly all actives have a fitted effect of over 55% in size. Also: potency is read from the fitted curve at half-maximal effect. As to conditions: LYMP2-017 lymphoblastoid cell viability; series mostly up to 92.2 µM. The method, boiled down: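 2500 cells/well, 5 h 37 C; cpd 24 h 37 C in complete medium; CellTiter-Glo, 30 min RT; luminescence (ATP). AC50 via Hill fit, qHTS.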
Assay [4] in a line: Cell Viability - LYMP2-023 (AID 975). Also: nearly all actives have a fitted effect of over 55% in size. Also: potency is read from the fitted curve at half-maximal effect. As to conditions: LYMP2-023 lymphoblastoid cell viability; series mostly up to 92.2 µM. Put shortly:
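2500 cells/well, 5 hr 37 C; cpd 24 hr 37 C; CellTiter-Glo, 30 min RT; luminescence. qHTS conc-response, Hill fit -> AC50. Pos ctrl tetraoctylammonium bromide.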

A short description of assay [5]: Cell Viability - LYMP2-025 (AID 976). Also: potency is read from the fitted curve at half-maximal effect. As to conditions: LYMP2-025 lymphoblastoid cell viability; series mostly up to 92.2 µM. The method, boiled down:
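Seed 2500 LYMP2-025 cells/well; 5 hr at 37 C; add compound; 24 hr at 37 C; add CellTiter-Glo; 30 min RT; read luminescence. AC50 from Hill-modelled concentration-response.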

A short description of assay [6]: Cell Viability - LYMP2-002 (AID 977).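 Also: compound exposure lasted 24 h at 37 °C.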 Also: potency is read from the fitted curve at half-maximal effect. To be noted: LYMP2-002 lymphoblastoid cell viability, qHTS; series mostly up to 92.2 µM. The method, boiled down:
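Cytotoxicity is scored as concentration-dependent loss of cellular ATP in a human lymphoblastoid line after 24 hr compound treatment at 37 C. AC50 is obtained by modelling concentration-response data with the Hill equation.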
A general note: qHTS replaces the single test concentration by a dilution series.

A short description of assay [7]: Cell Viability - LYMP2-008 (AID 980). Also: nearly all actives have a fitted effect of over 60% in size. Also: potency is read from the fitted curve at half-maximal effect. As to conditions: LYMP2-008 lymphoblastoid cell viability, qHTS; series mostly up to 92.2 µM. Put shortly: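 qHTS, human lymphoblastoid line, 2500 cells/well; 5 hr preincubation, 24 hr compound, 37 C. CellTiter-Glo ATP luminescence. AC50 via Hill equation. Tetraoctylammonium bromide positive control.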
Assay [8] in a line: Cell Viability - LYMP2-010 (AID 981). Also: nearly all actives have a fitted effect of over 55% in size. Also: potency is read from the fitted curve at half-maximal effect. To be noted: LYMP2-010 lymphoblastoid cell viability, qHTS; series mostly up to 92.2 µM. Put shortly: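 Luminescent ATP signal (CellTiter-Glo) served as the viability read-out. Cells of the human lymphoblastoid line were treated with compound over a concentration range for 24 hours at 37 C, and AC50 values came from Hill-equation modeling.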

Assay [9] can be described thus: Cell Viability - LYMP2-012 (AID 982).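 Also: cellular ATP by luciferase luminescence where a drop means cytotoxicity; cells exposed to compound for one day before reading; nearly all actives have a fitted effect of over 55% in size.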 Also: potency is read from the fitted curve at half-maximal effect. As to conditions: LYMP2-012 lymphoblastoid cell viability qHTS; series mostly up to 92.2 µM.
The nature of assay [10]: Cell Viability - LYMP2-014 (AID 983). Also: nearly all actives have a fitted effect of over 50% in size. Also: potency is read from the fitted curve at half-maximal effect. As to conditions: LYMP2-014 lymphoblastoid cells, viability qHTS; series mostly up to 92.2 µM. Put shortly: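 Luminescent ATP signal (CellTiter-Glo, 30 min at room temperature) serves as the viability read-out after 24 hr compound exposure at 37 C. Cells were seeded at 2500 per well and settled 5 hr beforehand.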
A short description of assay [11]: Cell Viability - LYMP2-016 (AID 984). Also: nearly all actives have a fitted effect of over 55% in size. Also: potency is read from the fitted curve at half-maximal effect. To be noted: LYMP2-016 lymphoblastoid cell viability, qHTS; series mostly up to 92.2 µM. The method, boiled down:
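Concentration-dependent ATP depletion measured in LYMP2-016 lymphoblastoid cells, 24 h, 37 C; luciferase-based luminescent detection; Hill-equation AC50.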

The nature of assay [12]: Cell Viability - LYMP2-018 (AID 985). Also: nearly all actives have a fitted effect of over 50% in size. Also: potency is read from the fitted curve at half-maximal effect. To be noted: LYMP2-018 lymphoblastoid cells, viability (qHTS); series mostly up to 92.2 µM. Put shortly: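 Luminescent ATP signal (CellTiter-Glo, read after 30 min at room temperature) reports viable cells after 24 hr compound treatment at 37 C. Concentration-response data were fitted to the standard Hill equation for AC50.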
Assay [13] in a line: Cell Viability - LYMP2-020 (AID 986). Also: nearly all actives have a fitted effect of over 55% in size. Also: potency is read from the fitted curve at half-maximal effect. As to conditions: series mostly up to 92.2 µM. Put shortly:
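Luminescent ATP signal (CellTiter-Glo, 30 min at room temperature) is the read-out after 24 h compound treatment of lymphoblastoid cells at 37 C. AC50 values come from Hill-equation fits across concentrations.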

Assay [14] is described as follows: Cell Viability - LYMP2-022 (AID 987). Also: nearly all actives have a fitted effect of over 55% in size. Also: potency is read from the fitted curve at half-maximal effect. To be noted: LYMP2-022 lymphoblastoid cell viability; series mostly up to 92.2 µM. Put shortly: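 qHTS: human lymphoblastoid cells 2500/well; 5 hr 37 C; cpd added; 24 hr 37 C; CellTiter-Glo, 30 min RT; luminescence. AC50 via Hill fit; tetraoctylammonium bromide positive ctrl.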
Assay [15] in a line: Cell Viability - LYMP2-024 (AID 988). Also: nearly all actives have a fitted effect of over 60% in size. Also: potency is read from the fitted curve at half-maximal effect. As to conditions: LYMP2-024 lymphoblastoid cell viability; series mostly up to 92.2 µM. The method, boiled down:
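Steps: seed 2500 cells/well, 5 hr 37 C; add compound, 24 hr 37 C; add CellTiter-Glo, 30 min room temperature; read luminescence. AC50 derived by Hill modelling of concentration-dependent ATP loss.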

Assay [16] is described as follows: Cell Viability - LYMP2-026 (AID 989). Also: nearly all actives have a fitted effect of over 50% in size. Also: potency is read from the fitted curve at half-maximal effect. As to conditions: LYMP2-026 lymphoblastoid cell viability, qHTS; series mostly up to 92.2 µM. Put shortly:
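Luminescent ATP signal (CellTiter-Glo, 30 min room temperature) measures viable lymphoblastoid cells after 24 hr compound treatment at 37 C. Decreased ATP reflects acute toxicity; AC50 values come from Hill-equation modeling.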

Assay [17] can be described thus: Cell Viability - LYMP1-002 - Assay at 24 hr (AID 993). Also: potency is read from the fitted curve at half-maximal effect. As to conditions: LYMP1-002 lymphoblastoid cells viability; series mostly up to 92.2 µM. Put shortly:
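Cells plated 2500/well, 5 hr 37 C; compounds added, 24 hr 37 C; CellTiter-Glo added, 30 min RT; luminescence read. Tetraoctylammonium bromide positive control. Hill-equation AC50.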

The nature of assay [18]: Cell Viability - LYMP1-002 - Assay at 40 hr (AID 994). Also: nearly all actives have a fitted effect of over 60% in size. Also: potency is read from the fitted curve at half-maximal effect. As to conditions: LYMP1-002 lymphoblastoid cell viability; series mostly up to 92.2 µM. The method, boiled down:
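Luminescent ATP signal served as the viability readout, with decreases taken as toxicity. Cells were treated with compounds across a concentration range for 40 hours at 37 C, and AC50 values came from standard Hill modeling.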

The target of assay [19] is Glucocorticoid receptor (Homo sapiens) (UniProt P04150). As to the kind of experiment: qHTS assay for small molecule antagonists of glucocorticoid receptor signaling (AID 588533; active = well fitted inhibition curve with a large enough effect in the signal ratio, with a control signal flat, not every such curve was filed as active; the % refers to the signal ratio;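 also: cells stimulated with 2 nM dexamethasone as agonist; % is scaled to controls: 0 for no effect and ±100 for the full control effect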). As to conditions: HeLa MMTV-bla, GRE beta-lactamase ratio, antagonist mode, 18 h; series mostly up to 76.8 µM. Put shortly:
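Antagonist-mode qHTS: compound titrations added to GRE-bla HeLa cells, then dexamethasone 2 nM final; 18 h, 37 C. CCF4 FRET fluorescence normalized to dexamethasone and DMSO; IC50 from Hill fit.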

In assay [20] the target is Androgen receptor (Homo sapiens) (UniProt P10275). Nature of the assay: qHTS assay for small molecule agonists of androgen receptor signaling (AID 588515; active = well fitted curve in the direction sought with a large enough effect in the signal ratio, with a control signal flat; the % refers to the signal ratio; also: % is scaled to controls: 0 for no effect and ±100 for the full control effect). As to conditions: AR-UAS-bla HEK293, beta-lactamase ratio, agonist 16 h; active compounds read high. Put shortly:
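EC50 and efficacy came from Hill fits of titrations (up to 92 uM) normalized to 30 nM R1881 as 100% and DMSO as 0%. Compound exposure was 16 h at 37 C on AR-UAS-bla HEK293 cells, with a 405/460/530 nm CCF4 fluorescence read.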

Unmarked numbers belong to inactive results. Inconclusive results are not listed. Active and inactive are the calls of the source. Unless noted, calls follow the shape of the dose curve; as a rule, active = well fitted curve in the direction sought with a large enough effect; inconclusive = small, poorly fitted or top-dose-only effect, or another doubt; inactive = no such curve, though single readings can be large; an effect the other way counts as inactive or inconclusive.

Sequence of Androgen receptor (Homo sapiens) (P10275 whole entry, looked up): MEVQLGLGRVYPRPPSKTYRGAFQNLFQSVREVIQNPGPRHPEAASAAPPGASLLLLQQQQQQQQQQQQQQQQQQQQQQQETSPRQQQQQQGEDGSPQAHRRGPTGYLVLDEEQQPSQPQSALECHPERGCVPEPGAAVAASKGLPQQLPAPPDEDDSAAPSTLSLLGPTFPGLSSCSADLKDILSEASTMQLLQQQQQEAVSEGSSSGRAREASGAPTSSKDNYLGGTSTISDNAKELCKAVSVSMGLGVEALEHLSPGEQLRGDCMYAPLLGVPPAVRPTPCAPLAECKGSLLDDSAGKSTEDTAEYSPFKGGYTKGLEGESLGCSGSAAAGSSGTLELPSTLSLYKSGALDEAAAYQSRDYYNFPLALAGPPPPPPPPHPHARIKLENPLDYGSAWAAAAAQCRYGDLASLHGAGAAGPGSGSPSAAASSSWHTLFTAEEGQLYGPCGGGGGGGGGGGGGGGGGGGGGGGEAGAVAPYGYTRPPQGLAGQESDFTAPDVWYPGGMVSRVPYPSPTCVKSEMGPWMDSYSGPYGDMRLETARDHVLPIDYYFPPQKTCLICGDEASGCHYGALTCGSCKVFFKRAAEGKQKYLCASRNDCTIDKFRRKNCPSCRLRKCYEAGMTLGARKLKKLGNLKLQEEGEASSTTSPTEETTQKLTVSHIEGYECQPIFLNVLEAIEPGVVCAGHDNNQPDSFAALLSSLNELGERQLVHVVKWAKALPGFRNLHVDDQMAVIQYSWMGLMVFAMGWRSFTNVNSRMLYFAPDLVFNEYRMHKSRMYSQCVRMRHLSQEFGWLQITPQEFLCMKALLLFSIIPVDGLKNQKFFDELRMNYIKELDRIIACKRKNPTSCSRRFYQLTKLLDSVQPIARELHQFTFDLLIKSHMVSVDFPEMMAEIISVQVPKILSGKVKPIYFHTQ
Sequence of Glucocorticoid receptor (Homo sapiens) (P04150 whole entry, looked up): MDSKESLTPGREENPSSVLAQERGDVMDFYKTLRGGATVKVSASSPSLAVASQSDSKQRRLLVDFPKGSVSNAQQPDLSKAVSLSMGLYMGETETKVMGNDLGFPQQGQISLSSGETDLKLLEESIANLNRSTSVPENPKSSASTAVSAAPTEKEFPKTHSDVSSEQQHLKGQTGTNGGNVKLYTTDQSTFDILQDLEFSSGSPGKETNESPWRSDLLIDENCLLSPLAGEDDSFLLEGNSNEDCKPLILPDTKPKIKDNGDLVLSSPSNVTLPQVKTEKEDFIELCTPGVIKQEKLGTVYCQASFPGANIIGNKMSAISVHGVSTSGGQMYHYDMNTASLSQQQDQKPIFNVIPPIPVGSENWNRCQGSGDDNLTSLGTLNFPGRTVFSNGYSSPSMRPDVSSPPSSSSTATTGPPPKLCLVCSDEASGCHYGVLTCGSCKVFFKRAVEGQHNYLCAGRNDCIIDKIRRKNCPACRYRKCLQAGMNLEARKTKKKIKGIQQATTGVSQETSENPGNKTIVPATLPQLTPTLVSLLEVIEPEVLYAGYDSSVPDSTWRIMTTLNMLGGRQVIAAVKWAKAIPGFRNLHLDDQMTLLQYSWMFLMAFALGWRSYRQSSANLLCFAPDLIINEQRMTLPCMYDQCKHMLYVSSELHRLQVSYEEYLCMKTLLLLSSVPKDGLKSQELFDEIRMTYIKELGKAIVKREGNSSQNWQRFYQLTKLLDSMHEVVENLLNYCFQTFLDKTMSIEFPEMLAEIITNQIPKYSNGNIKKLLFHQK

Regarding `CCCCCCCCCc1ccc(O)cc1`, the Potency result in assay [1], in [2], in [3], in assay [4], in [5] and in assay [6] was “inactive” in each case. The Potency result in assay [7], in [8], in assay [9], in [10], in [11] and in assay [12] was “inactive” each time. The Potency entry in [13], in assay [14], in assay [15], in assay [16], in assay [17] and in assay [18] was “inactive” in each case.

As for `O=C1C(Cl)=C(Cl)C(=O)C(Cl)=C1Cl`, the Potency is 20 µM (active) in [1]; 25.1 µM (active) in assay [2]; 20 µM (active) in assay [3]; 25.1 µM (active) in assay [4]; 50.1 µM (active) in assay [5]; 25.1 µM (active) in [6]. Besides, the Potency in assay [7] is 39.8 µM (active); in assay [8] it was 12.6 µM (active); in assay [9], 15.8 µM (active); in [10], 20 µM (active); in [11], 25.1 µM (active); in assay [12], 39.8 µM (active). In addition, the Potency in [13] is 12.6 µM (active); in [14] it was 15.8 µM (active); in assay [15], 10 µM (active); in [16], 25.1 µM (active); in [17], 39.8 µM (active); in [18] it was 39.8 µM (active).

For `CNC(=O)Oc1ccccc1OC(C)C`, the Potency result in [19] is “inactive”.

For the compound `CCS(=O)CCSP(=O)(OC)OC` (stereo not given), in assay [20], the activation is 7.09%. Further, in assay [19], the Potency result was “inactive”.

For `CCC(=O)Nc1ccc(Cl)c(Cl)c1`, the activation in assay [20] was 16.4%.
